The OligoGym collection

Biological target: C3orf64
Assay: pooled miR-30 sensor sort-seq; sequence = guide strand
Conditions: shRNA

First: TATATGGACAAAGAGAGTCTTT
Second: TATAACATGGTCCTATAGCTTG
The sensor-assay potency score (higher = more potent) of the first is higher: -0.594 for the first, -1.11 for the second.

Going from TTTCCTACCACAAACAGTGTTA to TTAGTTGATCTAAAAACCCAAG, the sensor-assay potency score (higher = more potent) falls from -0.00284 to -1.13.

Going from TTCATCTTCACAGTTGTACAGT to TAGAAGACTGTTCCAATCCTTT, the sensor-assay potency score (higher = more potent) falls from 0.304 to -0.485.

Work on TAACATGTTGTAATTCTTCTTA yielded a sensor-assay potency score (higher = more potent) of 0.391.

Biological target: C4orf27
Assay: as above
Conditions: shRNA

Going from TTATCTACTGGAACAACCAAGC to TTATACAATTTTTCTTTGCTTC, the sensor-assay potency score (higher = more potent) rises from -0.86 to -0.21.

First: TATGTTCTCTTGACTTCTGTTT
Second: TTCATCATTAGCAAACTGCACA
The sensor-assay potency score (higher = more potent) of the first is higher: -0.298 for the first, -0.513 for the second.

Compared with TATAATGATTTTCTACTTCTTT, TAATGGTCTGGAACTCAGGAGG is lower in sensor-assay potency score (higher = more potent): -0.484 for the first, -0.721 for the second.

Going from TTCTTTTCGAAGGTCACTGGAG to TCTACTGGAACAACCAAGCCTG, the sensor-assay potency score (higher = more potent) rises from -0.538 to -0.00895.

Compared with TTCTCTTGAGGTCAGCATCTGT, TTTATCTACTGGAACAACCAAG is lower in sensor-assay potency score (higher = more potent): -0.164 for the first, -0.789 for the second.

Compared with TTAGTCTCTCCTCATCACTTGC, TATTTCTCTAAGTTTTTTCGTC is higher in sensor-assay potency score (higher = more potent): -0.932 for the first, -0.0754 for the second.

Biological target: C4orf45
Assay: as above
Conditions: shRNA

Compared with TAATCCTTTATGTAGTCTGGAC, TTAGGTGGTTTGGAAGCTCTTG is higher in sensor-assay potency score (higher = more potent): -0.844 for the first, -0.244 for the second.

Going from TCTCTGATCAGTGTCCTCGAAA to TTTTGGTAGCTTCGGCAGCTTA, the sensor-assay potency score (higher = more potent) falls from -0.979 to -1.74.

Compared with TATTTTGCTGGCAAGCTTCTAT, TTATGTAGTCTGGACCTGTAAA is lower in sensor-assay potency score (higher = more potent): -0.0491 for the first, -1.37 for the second.

Going from TTATACTGTGGTATTCTCCAAC to TAGGTGGTTTGGAAGCTCTTGG, the sensor-assay potency score (higher = more potent) falls from -0.109 to -0.261.

First: TTATATTTTGCTGGCAAGCTTC
Second: TTCCTTTTTTGGTAGCTTCGGC
The sensor-assay potency score (higher = more potent) of the first is lower: -1.08 for the first, -0.246 for the second.

Compared with TTTTTCTAACGCCAGATGCTGT, ATAAATATCTGAGATCTCCAGT is higher in sensor-assay potency score (higher = more potent): -0.936 for the first, 0.467 for the second.

Biological target: C5AR1
Assay: as above
Conditions: shRNA

First: AAGTGTAACAAATCGTGAGCGT
Second: TTCAGCAGCAGGAAGGTGGGTG
The sensor-assay potency score (higher = more potent) of the first is lower: -0.136 for the first, 0.301 for the second.

Going from TTGAGTGTCTTGGTGGACCGCG to TAAACACCAGCAGAAAGCGGTC, the sensor-assay potency score (higher = more potent) falls from 0.0393 to -1.02.

Compared with TACATATTTTCCAACTTGCCAT, TAACTCACTTACAAGAGCTTAG is higher in sensor-assay potency score (higher = more potent): -0.462 for the first, -0.132 for the second.

First: ATAGTGTCCACTGTGGAGCGCG
Second: TTAAACACCAGCAGAAAGCGGT
The sensor-assay potency score (higher = more potent) of the first is lower: -0.598 for the first, -0.159 for the second.

Sequence TTAGAAGTTTTATCCACAGGGG has a sensor-assay potency score (higher = more potent) of -0.274.
